# Assay outcomes (PubChem BioAssay)
# HCMV antiviral: qHTS Assay for inhibitors of the human cytomegalovirus (HCMV). HFF cells, HCMV-luciferase reporter, 72 h; active compounds read low. activity change, negative = inhibition, % at 57.5 µM. 4.5% of 410,000 active; in the data active = activity change below about -60%; inconclusive = no clear call, values can overlap the other calls; inactive = above about -39%
#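 Steps: HFFs plated, 16 h 37C; compounds added; HCMV-luciferase added to MOI 1 PFU/cell; 72 h 37C; OneGlo reagent, 5 min room temperature; luminescence read, normalized to controls.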
# LASV entry inh: qHTS for Inhibitors of binding or entry into cells for Lassa Virus; Potency, µM (doses to about 37.9 µM), without a hit: at the top dose activity change, negative = inhibition, usual class: inhibitors; 1.2% of 300,000 active; Lassa virus pseudotype entry inhibition, cell reporter; calls by dose curve; tested in HEK293 cells; also: potency is read from the fitted curve at half-maximal effect; nearly all actives have a fitted effect of over 50% in size
# Marburg entry inh: qHTS for inhibitors of binding or entry into cells for Marburg Virus | Marburg virus pseudotyped entry inhibition, cell reporter | Potency, µM (top dose mostly 37.8 µM), inactives show at the highest dose activity change, negative = inhibition, hits mostly inhibitors | 1.8% of 300,000 active | AID 540276, 2011; calls by dose curve; tested in HEK293 cells; also: potency is read from the fitted curve at half-maximal effect
# FMDV inh: High Throughput Screening for Foot and Mouth Disease Virus Antivirals; FMDV antiviral cell-based qHTS; Potency, µM (series often up to 57.9 µM), without a hit: at the highest dose activity change, negative = inhibition, usual class: inhibitors; 1.2% of 410,000 active; calls by dose curve; tested in HEK293T cells; also: read-out not given here; potency is read from the fitted curve at half-maximal effect; nearly all actives have a fitted effect of over 45% in size
# HCV inhibitor: qHTS Assay for Inhibitors of Hepatitis C Virus (HCV); AID 651820, 2012; Potency, µM (titrated, usually from 41.8 µM), inactives show top-dose activity change, negative = inhibition, most hits filed as inhibitors; Huh7.5.1 HCVcc-Cre infection, luciferase reporter, 44 h; 3.4% of 340,000 active; active = well fitted inhibition curve with a large enough effect; inconclusive = small, poorly fitted or top-dose-only effect, or another doubt; inactive = no such curve, though single readings can be large or run the other way; also: potency is read from the fitted curve at half-maximal effect
#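 Luciferase read-out (15 sec integration) after a 15 min room-temperature substrate step quantifies HCVcc-Cre infection. Cells, 1,000 per well, had compound added 4 h post-plating, then virus at ~0.5 moi, and were cultured 44 h.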
# Starred values were filed as active, the others as inactive; u = inconclusive; x = no result shown; [ ] = dose if it differs, or a comment. Rows were chosen to be rich in hits. Some 7.9% of all compounds tested hit in one or more screens of this group. % is scaled to controls: 0 for no effect and ±100 for the full control effect.
SMILES,HCMV antiviral,LASV entry inh,Marburg entry inh,FMDV inh,HCV inhibitor
COC(=O)[C@]12CCCCC=C1N(Cc1ccccc1)C(=O)[C@H](CC(=O)NCc1cccs1)C2,-65.6*,x,x,0.1%,x
O=C(c1cccnc1)C1CCCN(Cc2ccc3c(c2)CN(C(=O)c2cccs2)CCO3)C1 (stereo not given),x,x,x,-5.0%,x
CCOC(=O)Nc1ccc(C)cc1NC(=O)OCC,0.3,12.2%,14.2%,-10.3%,-26.8%
COCCCn1c(=N)c(S(=O)(=O)c2ccccc2)cc2c(=O)n3cccc(C)c3nc21,-8.2,1.1%[46.1 µM],3.0%[46.1 µM],-1.9%,x
C=CCSc1nnc2c(n1)[nH]c1c(C)cccc12,-37.0,-3.9%,u,x,7.94µM*
Cc1cc(C(C)(C)C)oc1C(=O)N(CC(=O)NC1CCCC1)c1cccc(C(F)(F)F)c1,x,u,23.1µM*,x,u
COc1ccc(CCNC(=O)c2cc(S(=O)(=O)N3CCCC(C)C3)cn2C)cc1OC (stereo not given),0.7,6.9%[46.1 µM],x,u,x
O=C(c1csc(Nc2ccccc2Cl)n1)N1CCCC1,-93.2*,-6.4%,u,46.0%,-1.4%
S=C(NCc1ccco1)Nc1ccc(Cl)cc1Cl,-73.6*,-1.2%,6.2%,42.0%,-14.1%
Nc1nonc1C(=O)N/N=C/c1cc(Br)ccc1O,-8.1,u,u,43.6%,11.2µM*
CCOC(=O)c1c(NC(=O)c2cc(-c3ccc(Cl)s3)nc3ccccc23)sc(C(N)=O)c1C,-25.4,-0.5%,5.0%,-6.3%,9.1%
COc1ccc(S(=O)(=O)Nc2ccccc2C(=O)Nc2nc(-c3ccc(F)cc3)cs2)cc1OC,-76.4*,11.2µM*,u,-16.2%,u
CCc1ccc(-n2c(SC(CC)C(=O)N(CC)CC)nc3n[nH]c(C)c3c2=N)cc1 (stereo not given),-83.6*,-16.0%[46.1 µM],x,u,x
COc1ccc2cc(C(=O)C3CCCN(Cc4cnc(C)s4)C3)ccc2c1 (stereo not given),-78.4*,u,-36.2%[46.1 µM],0.0%,11.2µM*
COc1ccccc1Nc1nnc(SCC(=O)Nc2nc(-c3ccc(F)cc3)cs2)s1,-88.2*,x,x,-1.9%,-27.3%
CCOC(=O)c1ccc(NC(=O)c2cn3c4c(ccc(Cl)c4c2=O)OC(C)C3)cc1 (stereo not given),1.1,13.1%[46.1 µM],x,-13.1%,x
O=C(O)c1cc2cc(OCc3ccccc3)ccc2[nH]1,89.2,12.1%,-1.8%,x,9.1%
O=C(Nc1ccc2c(c1)oc1ccc(S(=O)(=O)N3CCCC3)cc12)C1CC1,u,11.6µM*,-25.0%,x,u
CC1(C)N=C(N)N=C(N)N1c1ccccc1,-29.6,u,u,-14.7%,u
COc1ccc2cc(CN(C(=O)Nc3ccccc3OC)C3CCCC3)c(=O)[nH]c2c1,0.3,u,8.91µM*,-19.9%,u
COc1cccc(C2CC(c3cccs3)=NN2C(=O)c2ccco2)c1O (stereo not given),-38.2,-21.9%,22.3%[46.1 µM],-16.8%,14.1µM*
CCc1nc(NCC2CCCO2)c2oc3ccccc3c2n1 (stereo not given),-83.6*,5.7%,1.6%,0.0%,u
COc1ccc(NC(=O)c2cc(-c3ccccc3Cl)on2)cc1OC,-6.3,4.7%[46.1 µM],-0.4%[46.1 µM],14.8%,9.6%
COCCCNC(=S)N1CCN(c2nc(-c3ccc(F)cc3)cs2)CC1,-84.9*,x,x,u,10µM*
CCOc1ccc(Nc2c3ccccc3nc3ccccc23)cc1,-80.6*,x,x,u,3.98µM*
SMILES,HCMV antiviral,LASV entry inh,Marburg entry inh,FMDV inh,HCV inhibitor
O=C(c1csc(Nc2cccc3ccccc23)n1)N1CCCC1,0.0,x,x,15.3%,-8.3%
COCCNC(=O)CCCn1c(SCc2ccccc2Cl)nc2c(sc3ccccc32)c1=O,10.8,2.5%[46.1 µM],-15.0%[46.1 µM],u,x
CCOCN(C(=O)Cn1c(C)nc2ccccc21)c1c(C)cccc1CC,9.4,-23.4%[46.1 µM],-8.4%[46.1 µM],-14.4%,x
Cc1ccc(-n2nc3c(N4CCC(C(=O)N(C)Cc5ccccc5)CC4)nnc(C)c3c2C)cc1,-5.1,u,x,-13.5%,x
COc1ccc(NC(=O)C2CCCN(S(=O)(=O)c3ccc(Cl)cc3)C2)cc1 (stereo not given),u,3.9%[46.1 µM],-10.5%[46.1 µM],1.2%,x
COC(=O)c1ccc(NC(=O)CSCc2ccccc2)cc1,x,13.5%,u,14.6%,-2.3%
Cc1ccc(C)c(NC(=O)Cn2c(=O)n(CC3CCCO3)c(=O)c3ccccc32)c1 (stereo not given),7.8,8.5%[46.1 µM],3.1%[46.1 µM],-25.0%,x
COc1ccc(CNCc2cn(-c3cccc(F)c3)nc2-c2ccc(C)o2)cc1,-25.9,x,x,-16.7%,10µM*
CCOC(=O)c1ccccc1NS(=O)(=O)c1c(-c2ccc(C)cc2)csc1C(=O)OC,-65.2*,-29.1%[46.1 µM],x,0.0%,x
Oc1ccc(Oc2ncc(Cl)cc2Cl)cc1,13.3,1.0%,-2.9%,-4.7%,7.1%
Cc1c(C(=O)N/N=C/c2c(O)ccc3ccccc23)nnn1-c1nonc1N,-98.5*,u,u,-10.9%,u
COC(=O)[C@]12CCCCC=C1N(Cc1ccc3c(c1)OCO3)C(=O)[C@H](CC(=O)N1CCCCC1)C2,-69.7*,x,x,-6.3%,x
COc1ccc(OC)c(/C=C2\NC(=O)NC2=O)c1,-81.0*,x,x,-18.8%,1.7%
COc1ccc([N+](=O)[O-])cc1NCc1c(F)cccc1F,4.1,x,x,-1.7%,x
C=Cc1ccc(CN2C(=O)N(c3cccc(Cl)c3)S(=O)(=O)c3ccccc32)cc1,0.3,-7.3%[46.1 µM],x,-11.3%,x
Cc1ccccc1C(OCCN(C(C)C)C(C)C)c1ccccc1 (stereo not given),u,3.98µM*,u,u,-2.3%
Cn1c2ccccc2c(=O)c2cc(C#CC3(O)CCCCC3)ccc21,-1.7,x,x,25.1µM*,13.6%
Cc1ccc2c(c1)CN(C(=O)CC(c1ccccc1)c1ccco1)CC(C)O2 (stereo not given),x,x,x,-5.8%,x
O=C(COc1ccc([N+](=O)[O-])cc1)Nc1nc(-c2ccccn2)cs1,-71.4*,u,u,-10.9%,10µM*
O=C(Nc1nccs1)c1cc(-c2ccncc2)nc2ccccc12,5.4,-1.6%,u,-27.0%,-23.1%
Cc1ccc(C2C(/C=C3/SC(=S)NC3=O)=C(c3cccs3)Oc3ccccc32)cc1 (stereo not given),-60.8*,u,u,x,u
COc1cc2c(cc1OC)C1C(=O)c3ccc4c(c3OC1CO2)CC(C(C)C)O4 (stereo not given),-96.1*,u,3.55µM*,u,u
